# Screens: PubChem, National Center for Advancing Translational Sciences (NCATS)
# Rows were chosen to be rich in hits. Some 19% of all compounds tested hit in one or more screens of this group.
# HT1080-NT tox: kills 2HG-producing HT-1080-NT fibrosarcoma cells. HT-1080-NT fibrosarcoma viability, CellTiter-Glo ATP luminescence, 48 h. Potency, µM (series often up to 46.1 µM), for inactives: at the top dose activity, negative = less viability, usual class: cytotoxic. actives 1.6% (n = 360,000). AID 686970;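 also: NT is the 2HG producing partner of a matched IDH1 knockdown line; potency is read from the fitted curve at half-maximal effect; 0% = DMSO-treated cells and -100% = media-only wells without cells; nearly all actives have a fitted effect of over 55% in size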
#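 Read-out is CellTiter-Glo luminescence after 10 minutes at room temperature, following 48 hours' compound treatment of HT-1080-NT cells (750 cells/well, RPMI, 5% FBS, 37 degrees C).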
# HT1080 IDH1KD tx: kills HT-1080 cells with IDH1 knockdown. actives 2% (n = 360,000). HT-1080 IDH1 knockdown viability, ATP luminescence, 48 h. Potency, µM (series often up to 46.1 µM), without a hit: at the highest dose activity, negative = toxicity, hits mostly cytotoxic. AID 686971;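 also: potency is read from the fitted curve at half-maximal effect; 0% = DMSO wells and -100% = cell-free medium wells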
#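 Assay cells: HT-1080 with IDH1 knockdown, 750 per well, RPMI/5% FBS. Exposure: 48 h at 37 °C following 2 h pre-incubation. Read: CellTiter-Glo luminescence; fitted concentration-response, curve class assigned.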
# IL1B secr inh: blocks inflammasome-driven IL-1 beta release | activity change, % at 57.5 µM | THP-1 LPS/ATP IL-1B secretion, AlphaLISA, 16 h; active compounds read low | actives 4.7% (n = 360,000); in the data active = activity change below about -50%; inconclusive = mostly about -30% to -49%
#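 Secreted IL-1B measured by AlphaLISA bead assay after 16 h compound exposure of THP-1 cells; compounds (final up to 57.5 uM) added 1 h before LPS (250 ng/mL) and ATP (1.25 mM) stimulation; lower signal means less secretion.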
# TDP1 cell noCPT: qHTS for Inhibitors of human tyrosyl-DNA phosphodiesterase 1 (TDP1): qHTS in cells in absence of CPT; Potency, µM (titrated, usually from 46.2 µM), for the others: at the highest dose activity change, negative = growth inhibition, actives largely listed as inhibitors; DT40 Tdp1-/- hTDP1 cells, no CPT, ATP luminescence, 48 h; actives 15% (n = 420,000); also: potency is read from the fitted curve at half-maximal effect; nearly all actives have a fitted effect of over 55% in size
#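 Readout: luminescence from CellTiter-Glo after 30 min in the dark at RT. Cells: DT40 Tdp1-/- with stable hTDP1, 400/well. Exposure: compounds alone, ≥48 hr, 37 °C.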
# DT40 TDP1 CPT: growth inhibition of DT40 Tdp1-/-;hTDP1 cells with camptothecin (screen for TDP1 inhibitors). chicken DT40 Tdp1-/-;hTDP1 cells + 20 nM CPT, ATP luminescence, 48 h. Potency, µM (top dose mostly 46.2 µM), inactives show top-dose activity change, negative = growth inhibition, actives largely listed as inhibitors. actives 12% (n = 420,000); also: potency is read from the fitted curve at half-maximal effect; nearly all actives have a fitted effect of over 55% in size
#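 Cell growth measured by CellTiter-Glo luminescence after a minimum 48 h, 37 C compound exposure with 20 nM CPT in Tdp1-knockout DT40 cells stably expressing hTDP1, seeded 400/well; qHTS titration format.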
# * marks the source's active call; other numbers are inactive results; i = inactive; ? = inconclusive; · = no result given; [ ] = another dose, or the depositor's remark. Unless noted, calls follow the shape of the dose curve; as a rule, active = well fitted curve in the direction sought with a large enough effect; inconclusive = small, poorly fitted or top-dose-only effect, or another doubt; inactive = no such curve, though single readings can be large; an effect the other way counts as inactive or inconclusive. Unless noted, % is scaled to controls: 0 for no effect and ±100 for the full control effect.
SMILES,HT1080-NT tox,HT1080 IDH1KD tx,IL1B secr inh,TDP1 cell noCPT,DT40 TDP1 CPT
CC(NC(=O)c1ccccc1F)C1CC1 (centres undefined),10%,11%,18,-25%,10%
O=c1c2ccccc2oc2ccc(C#CC3(O)CCCCC3)cc12,0%,-2%,0,?,?
CCOC(=O)C1=CCN(S(=O)(=O)c2ccc(C)cc2)C1c1ccccc1 (centres undefined),-2%,1%,23,?,?
COc1ccc(/C(C)=N/NC(=S)NCc2ccco2)cc1,1%,-5%,-26,1.5µM*,2.9µM*
COc1ccc(OCCn2cc(/C(N)=N/O)c3ccccc32)cc1,5%,5%,-57*,?,-17%
Cc1nnc(NC(=O)CSC2CCCCC2)s1,14%,17%,3,5.8µM*,1.8µM*
CNc1ccccc1C(C)(C)c1cc(-c2cc(C)cc(C)c2)no1,-24%,?,-9,?,?
COc1cccc(C(C)NC(=O)Nc2cccc(C(F)(F)F)c2)c1 (centres undefined),?,?,6,10µM*,21µM*
Cc1nn(CC(=O)NCCc2ccccc2Cl)c(=O)c2nn(-c3ccccc3)c(C)c12,·,·,·,-22%,-22%
FCCCOc1ccc(CN2CCN(c3ccccc3F)CC2)cc1,-3%,-1%,11,-29%,-1%
COc1ccccc1CNS(=O)(=O)c1ccc(-c2cc(C(F)(F)F)on2)s1,·,·,·,21µM*,23µM*
CC(=O)c1c(C)[nH]c(C(=O)OCC(=O)Nc2ccc(Cl)c(S(=O)(=O)N(C)C)c2)c1C,?,23µM*,-29,9.2µM*,7.3µM*
COc1ccc(Cl)cc1-c1cc(C(=O)Nc2ccccc2)[nH]n1,?,?,-22,?,?
Nc1c(C(=O)Nc2ccc(S(=O)(=O)N3CCCC3)cc2)sc2nc3ccc(OC(F)(F)F)cc3cc12,?,?,-97*,18µM*,9.2µM*
CC(Nc1ccc(S(=O)(=O)N2CCN(C)CC2)cc1[N+](=O)[O-])c1ccccc1 (centres undefined),-1%,2%,-13,23µM*,16µM*
COc1ccc(CNC(=O)c2cnn(-c3nccc(-c4ccco4)n3)c2C)cc1OC,·,·,·,-15%,11%[9.04 µM]
Cc1c(C(=O)CN2CCSCC2)c2ccccc2n1C,9%,5%,-18,-22%,6%
COc1cc(NC(=O)c2cc(-c3ccccc3)nc3c2cnn3C(C)C)cc(OC)c1OC,0%,0%,-22,5.8µM*,13µM*
Cc1cccc(C(=O)N2CCOc3ccc(CN(C)Cc4cc(C5CC5)n[nH]4)cc3C2)n1,·,·,·,-17%,13%[9.04 µM]
COc1cc2ncnc(NCc3cccc(Cl)c3)c2cc1OC,-21%,-17%,-25,15µM*,15µM*
CCCN(CCC)C(=O)Cn1c(=O)n(-c2ccc(Cl)cc2)c(=O)c2c3c(sc21)CCCC3,·,·,·,-2%,-26%
CN1/C(=C\C(=O)C[n+]2cccc(C(N)=O)c2)C(C)(C)c2ccccc21,3%,-22%,12,-15%,13%
Clc1ccc2c(c1)[C@H]1OCC[C@H]1[C@@H](c1ccco1)N2,-4%,-8%,-17,?,-78%
N/C(Cc1ccc([N+](=O)[O-])cc1)=N\OC(=O)c1ccccc1Br,15%,15%,?,?,?
COc1cccc(C(=O)c2cc3cc(Cl)ccc3[nH]2)c1,-22%,?,-5,?,-9%
SMILES,HT1080-NT tox,HT1080 IDH1KD tx,IL1B secr inh,TDP1 cell noCPT,DT40 TDP1 CPT
C[C@H]1CN([C@@H](C)CO)S(=O)(=O)c2ccc(Br)cc2O[C@@H]1CN(C)S(=O)(=O)c1ccccc1,4%,0%,-19,?,?
Cc1ccc(SCC(=O)Nc2ccc3oc(-c4cccc(C)c4)nc3c2)cc1,·,·,·,15µM*,?
CC(Sc1ccccn1)C(=O)Nc1ccc2c(c1)OCCO2 (centres undefined),-1%,8%,-8,-6%,1%
CCn1nnc2cc(C(=O)Nc3cccc(C)c3C)ccc21,·,·,·,15µM*,10µM*
COc1cc(NC(=O)c2cccc(Cl)c2)c(OC)cc1NC(=O)CN1CCOCC1,-8%,-14%,-21,?,?
COc1ccc(S(=O)(=O)NCCCN2CCCC2=O)c(OC)c1,-8%,2%,12,13%,-7%
O=C(c1ccc(CSc2nc3ccncc3[nH]2)cc1)N1CCN(c2cccc(Cl)c2)CC1,-14%,-30%,?,7.3µM*,9.2µM*
COc1ccc(-c2n[nH]c3c2C(c2ccccn2)N(C)C3=O)cc1 (centres undefined),·,·,·,-4%,?
O=C(COc1ccc2c(c1)C(=O)CC1(CCCCC1)O2)NCc1ccccc1,-6%,0%,20,21µM*,?
CCn1c(SCC(=O)N2CCN(c3ccccc3)CC2)nc2c([nH]c3ccccc32)c1=O,-1%,11%,i,8.2µM*,15µM*
O=C(COC(=O)Cc1ccc(S(=O)(=O)N2CCOCC2)s1)Nc1ccccc1,3%,15%,?,?,-9%
C/C=C(\C)NNC(=O)Cc1ccc(OC)cc1,·,·,·,1%,-9%
O=S(=O)(/N=C(/Sc1ccc(Cl)cc1)c1ccccc1)c1ccccc1,·,·,·,14µM*,10µM*
C/C(=N\NC(=O)c1cc2ccccc2cc1O)c1cccs1,?,?,-50*,13µM*,-21%
Cc1cc(CNC(=O)CCN2Cc3cc(Cl)ccc3OC(C)C2)nn1C (centres undefined),·,·,·,-10%,-121%[9.04 µM]
CCc1ccc(NC(=O)C2=C(C)C(=O)OC23CCCCC3)cc1,·,·,·,16µM*,16µM*
O=C(COC(=O)c1ccc(Cl)c(S(=O)(=O)N2CCc3ccccc3C2)c1)Nc1ncc(Cl)cc1Cl,6%,18%,8,-21%,-12%
CN(Cc1ccco1)c1ccnc(-c2ccoc2)n1,·,·,·,0%,4%
CC(C)c1nnc(NC(=O)C2CCN(S(=O)(=O)c3ccc(-n4cnnn4)cc3)CC2)s1,-2%,10%,-9,5%,-5%
O=c1c2oc3ccccc3c2n(Cc2ccccc2F)c(=O)n1Cc1ccco1,·,·,·,-1%,-15%
COC(=O)c1ccc(OC)c(Cn2c(=O)n(-c3cccc(Cl)c3)c(=O)c3c4c(sc32)CN(C(C)=O)CC4)c1,·,·,·,-12%,1%
COc1ccc(-c2noc(C3CCCN(C(=O)c4ccccc4OC)C3)n2)cc1OC (centres undefined),-3%,-23%,-9,?,?
